Screening data from PubChem.
Cycloheximide cs = affects cycloheximide protein synthesis inhibition readout, counter-screen; max response, %; cell reporter, cycloheximide protein synthesis inhibition counterscreen; actives 12% (n = 300,000); in the data active = max response mostly above about 13%, no sharp cut-off; inactive = mostly below about 14%; also: read at 38.3 µM for the half of the compounds with a filed dose; 0% is about no effect
NS1 function inh = influenza NS1 inhibition; Potency, µM (highest dose often 46.1 µM), without a hit: top-dose activity, positive = more growth; actives 0.4% (n = 270,000); AID 2326; calls by dose curve; also: potency is read from the fitted curve at half-maximal effect; actives are rising curves; nearly all actives have a fitted effect of over 50% in size
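A cell-based growth assay was used: compounds that relieve NS1-induced slow growth of budding yeast raise OD600. Assay medium was yeast nitrogen base with ammonium sulphate and -URA supplement, pH 6.0, with 2% galactose.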
Sm TGR block = blocks Schistosoma mansoni thioredoxin glutathione reductase; Q962Y6; purified TGR, DTNB reduction, TNB absorbance 405 nm; Potency, µM (top dose mostly 114 µM), for inactives: at the top dose activity change, negative = inhibition, usual class: inhibitors; actives 3% (n = 360,000); also: potency is read from the fitted curve at half-maximal effect; % is scaled to controls: 0 for no effect and ±100 for the full control effect; nearly all actives have a fitted effect of over 60% in size
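TGR 20 nM + NADPH 100 uM (dispensed conc.), cpd preinc 15 min RT; start with NADPH (500 uM addition) then DTNB (15 mM addition). Kinetic TNB absorbance, 405 nm filter. Four-parameter Hill fit across titration.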
Pf growth 96h = P. falciparum growth inhibition at 96 hour, primary screen for plastid delayed-death inhibitors; actives 6.9% (n = 320,000); Potency, µM (top dose mostly 28.7 µM), for the others: at the highest dose activity change, negative = inhibition, hits mostly inhibitors; P. falciparum luciferase reporter growth, 96 h; also: potency is read from the fitted curve at half-maximal effect; % is scaled to controls: 0 for no effect and ±100 for the full control effect
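P. falciparum expressing integrated firefly luciferase grown in erythrocytes (2% hematocrit, 0.05% parasitemia final) with compounds for 96 hours at 37 C, 5% CO2. Growth inhibition read as loss of luminescence after adding luciferase detection reagent.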
Shiga inhibitor = Shiga toxin inhibition. Vero cells, Shiga toxin protein synthesis inhibition reporter. inhibition, % at 38.7 µM. actives 9.2% (n = 290,000); in the data active = inhibition mostly above about 28%, no sharp cut-off; inactive = mostly below about 43%; also: 0% is about no effect
Pf growth 48h = inhibits P. falciparum growth in the first generation, 48 h; P. falciparum luciferase growth in erythrocytes, 48 h; Potency, µM (titrated, usually from 28.7 µM), for the others: at the highest dose activity change, negative = inhibition, usual class: inhibitors; AID 504832; actives 5.9% (n = 310,000); also: potency is read from the fitted curve at half-maximal effect; % is scaled to controls: 0 for no effect and ±100 for the full control effect
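Luciferase-expressing P. falciparum in infected erythrocytes (2% hematocrit, 0.1% parasitemia final) in RPMI 1640/0.5% Albumax were exposed to compound for 48 hours at 37 C, 5% CO2; growth read as luminescence.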
* hit, by the source's call; ! = not confirmed by another sample; [ ] = dose if it differs, or a comment. Only some compounds are listed: those with a hit (about 21% of all), similar ones and a draw of the others. Unless noted, calls follow the shape of the dose curve; as a rule, active = well fitted curve in the direction sought with a large enough effect; inconclusive = small, poorly fitted or top-dose-only effect, or another doubt; inactive = no such curve, though single readings can be large; an effect the other way counts as inactive or inconclusive.

Results for COc1cccc(NC(=O)C2C3CCC4C(CCC32)C4(Cl)Cl)c1 (stereo not drawn) ?
Cycloheximide cs: 14.8*; NS1 function inh: -5.3%; Sm TGR block: -23.0%; Pf growth 96h: -12.1%; Shiga inhibitor: 40.3; Pf growth 48h: -24.2%

What do the screens show for `O=C(CSc1ccc(F)cc1)NC1CCCCC1`?
Cycloheximide cs: 35.6*; NS1 function inh: -0.6%; Sm TGR block: -20.4%; Pf growth 96h: 15.0%; Shiga inhibitor: 70.6*; Pf growth 48h: 85.9%

How did O=C1[C@@H]2Cc3c([nH]c4ccccc34)C(c3ccccc3)N2C(=O)CN1C1CCN(Cc2ccccc2)CC1 (stereo partly drawn) do in these assays?
Cycloheximide cs: -9.8; NS1 function inh: 0.9%; Sm TGR block: 0.0%; Pf growth 96h: 0.738µM*; Shiga inhibitor: -5.8; Pf growth 48h: 9.4%[0.00184 µM]

Results for COc1ccc([N+](=O)[O-])cc1-n1cccc1 ?
Cycloheximide cs: -4.9; NS1 function inh: 11.1%; Sm TGR block: -13.8%; Pf growth 96h: 194.8%; Shiga inhibitor: -68.0; Pf growth 48h: 9.6%

How did COC(=O)c1ccccc1NC(=O)C1CCN(c2ncnc3c2nc2n3CCCCC2)CC1 do in these assays?
Cycloheximide cs: -6.6; NS1 function inh: inconclusive; Sm TGR block: -2.5%; Pf growth 96h: 6.0%; Shiga inhibitor: -3.3; Pf growth 48h: -7.1%

What do the screens show for `CCCc1cc(=O)oc2cc(C)c3c(C(C)(C)C)coc3c12`?
Sm TGR block: 1.1%

How did O=C(NCc1ccc(Cl)cc1)c1noc2c1CCCCC2 do in these assays?
Cycloheximide cs: 32.1*; NS1 function inh: -35.9%; Sm TGR block: 3.0%; Pf growth 96h: 9.28µM*; Shiga inhibitor: 46.8*; Pf growth 48h: 43.3%

What do the screens show for `CCc1cccc(NC(=O)Cn2c(=O)n(CC3CCC(C(=O)NC)CC3)c(=O)c3sccc32)c1` (stereo not drawn)?
Sm TGR block: 2.4%

How did COc1ccc2nc(/N=C/c3c(C)[nH]n(-c4ccc(C)cc4C)c3=O)sc2c1 do in these assays?
Cycloheximide cs: 16.7; NS1 function inh: 0.5%; Sm TGR block: -6.6%; Pf growth 96h: inconclusive; Shiga inhibitor: -4.3; Pf growth 48h: 17.8%

How did COc1cc(/C=C(\C#N)C(=O)Nc2ccc3c(c2)OCCO3)ccc1O do in these assays?
Cycloheximide cs: 33.0*; NS1 function inh: -49.0%; Sm TGR block: 7.0%; Pf growth 96h: 2.2%; Shiga inhibitor: 51.1*; Pf growth 48h: 58.9%

What do the screens show for `CCN(CC(=O)Nc1c(F)cccc1F)C(=O)c1ccc(S(=O)(=O)NCc2ccco2)cc1`?
Sm TGR block: 2.4%; Pf growth 96h: 34.2%; Pf growth 48h: 14.5%

How did Cc1cnc(NC(=O)Nc2ccc(Cl)cc2)s1 do in these assays?
Cycloheximide cs: 56.6*; Sm TGR block: 2.2%; Pf growth 96h: -3.6%; Shiga inhibitor: 152.6*; Pf growth 48h: 140.7%

What do the screens show for `Cc1cc(S(=O)(=O)N2CCOCC2)ccc1OCC(=O)Nc1ccc(F)c(Cl)c1`?
Cycloheximide cs: -2.1; NS1 function inh: -8.6%; Sm TGR block: 4.3%; Pf growth 96h: -27.0%; Shiga inhibitor: -16.8; Pf growth 48h: inconclusive

How did CCOC(=O)C1(CC2CC2)CCN(Cc2ccc(O)c(Cl)c2)CC1 do in these assays?
Cycloheximide cs: -3.8; Sm TGR block: -1.2%; Pf growth 96h: -11.1%; Shiga inhibitor: -14.4; Pf growth 48h: 4.15µM*

How did O=C(NCCCCCCNC(=O)ON=C1CCCCC1)ON=C1CCCCC1 do in these assays?
Cycloheximide cs: 27.4*!; Shiga inhibitor: 27.2*!

What do the screens show for `COc1ccc(C(=O)N(CC(=O)Nc2sc(C)c(C)c2C(N)=O)C2CCCC2)cc1`?
Cycloheximide cs: 22.9*; NS1 function inh: -16.2%; Sm TGR block: -15.6%; Pf growth 96h: -2.5%; Shiga inhibitor: 32.6; Pf growth 48h: inconclusive

How did CC1(C)C2CCC1(C)C(NC(=O)/C=C/c1ccccc1)C2 (stereo not drawn) do in these assays?
Cycloheximide cs: 21.8; Sm TGR block: 6.4%; Pf growth 96h: -26.1%; Shiga inhibitor: 57.8; Pf growth 48h: 7.38µM*
